Results taken from PubChem BioAssay (NCATS).
Inconclusive results are not listed. Values without a mark were called inactive. Calls follow the shape of the full dose curve.

Assay: S16 Schwann cell PMP22 intronic element beta-lactamase assay (AID 624044);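 also: 0% = DMSO and -100% = potassium clavulanate positive control; nearly all actives have a fitted effect of over 15% in size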
Conditions: S16 rat Schwann cells, PMP22 element beta-lactamase FRET, 24 h; series mostly up to 38.3 µM; ratio activity, negative = inhibition: at the top concentration
Outline: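 Rat S16 Schwann cells with beta-Lac driven by a PMP22 intronic element, compound-treated 24 h at 37 °C. LiveBLAzer FRET B/G read: 460 nm normalized to potassium clavulanate vs DMSO; 535 nm FRET as viability; concentration-effect curves classified.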

Compound | ratio activity, negative = inhibition
O=C(Cn1ccnc1[N+](=O)[O-])NCc1ccccc1 | -0.913%
CCCCCCCCCCCCCCCCN | -1.67%
CC(C)=CCC/C(C)=C/CO | 1.12%
CC(=O)Nc1ccc(OCCOCCOc2ccc(NC(C)=O)cc2)cc1 | 4.06%
O=C(O)Cn1c(C(=O)Nc2nc(-c3ccccc3Cl)cs2)cc2ccccc21 | 5.65%
CC(O)CCCCn1c(=O)c2c(ncn2C)n(C)c1=O (configuration not stated) | 2.15%
NC(=O)CC[C@@H](N)C(=O)O | 6.61%
CC(C)(C)C(=O)OCOC(=O)[C@@H]1N2C(=O)[C@@H](NC(=O)[C@H](N)c3ccccc3)[C@H]2SC1(C)C | 2.77% [at 17.1 µM]
NNc1nnc(NN)c2ccccc12 | 6.03%
COc1ccccc1Oc1c(NS(=O)(=O)c2ccc(C(C)(C)C)cc2)nc(-c2ncccn2)nc1OCCO | -0.709%
O=C1c2ccccc2C(=O)C1c1ccc(Br)cc1 | 4.04%
O=C(CCBr)N1CCN(C(=O)CCBr)CC1 | 1.95%
CC(C)C[C@@H](N)C(=O)O | -0.354%
Nc1ccc(S(=O)(=O)c2ccc(N)cc2)cc1 | 0%
CCCCC1(COC(=O)CCC(=O)O)C(=O)N(c2ccccc2)N(c2ccccc2)C1=O | 2.12% [at 17.1 µM]
O=C1C(c2[nH]c3ccccc3c2O)=Nc2ccccc21 | 15.3%
NC(N)=NS(=O)(=O)c1ccc(N)cc1 | 3.3% [at 17.1 µM]
C[C@@H](N)C(=O)O | -13.4%
NC(=O)c1ccc([N+](=O)[O-])cc1Cl | -3.12%
N[C@@H](Cc1ccc(O)cc1)C(=O)O | 1.42%
Cc1ccccc1N=Nc1ccc(N=Nc2c(O)ccc3ccccc23)c(C)c1 | -5.13%
c1ccc2[nH]ccc2c1 | 11.7%
